SARS PLpro yeast = qHTS of Yeast-based Assay for SARS-CoV PLP | S. cerevisiae expressing SARS-CoV PLpro, growth rescue | Potency, µM (series often up to 32.9 µM), for inactives: at the top dose activity, positive = growth rescue, actives largely listed as activators | hit rate 0.19% among 330,000; calls by dose curve; note: potency is the fitted concentration of half-maximal effect; 0% is about no effect; nearly all actives have a fitted effect of over 55% in size
AmpC inh no detg = qHTS Inhibitors of AmpC Beta-Lactamase (assay without detergent); hit rate 0.52% among 330,000; Potency, µM (series often up to 57.1 µM), for the others: top-dose activity change, negative = inhibition, most hits filed as inhibitors; AmpC nitrocefin hydrolysis, absorbance 480 nm, 0.0001% Triton;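 note: potency is the fitted concentration of half-maximal effect; plate controls were no compound for no effect and no enzyme for full effect; nearly all actives have a fitted effect of over 20% in size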
Target sequence (P00811 whole entry, looked up): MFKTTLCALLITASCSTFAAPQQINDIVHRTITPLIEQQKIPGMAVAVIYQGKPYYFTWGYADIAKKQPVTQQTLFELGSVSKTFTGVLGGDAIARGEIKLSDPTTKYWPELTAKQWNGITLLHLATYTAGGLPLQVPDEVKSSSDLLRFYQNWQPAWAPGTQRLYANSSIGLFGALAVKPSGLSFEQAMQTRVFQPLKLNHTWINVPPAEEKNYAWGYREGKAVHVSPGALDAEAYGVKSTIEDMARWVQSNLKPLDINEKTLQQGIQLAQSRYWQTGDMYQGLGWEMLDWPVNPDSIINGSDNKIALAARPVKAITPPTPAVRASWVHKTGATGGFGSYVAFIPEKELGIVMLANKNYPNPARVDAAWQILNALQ
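AmpC (5.3 nM in the dispensed reagent) in 20 mM phosphate pH 7.0 with 0.01% (detergent screen) or 0.0001% Triton X-100 was preincubated with compounds for 15 min at room temperature. Nitrocefin was then added from an 800 uM solution, and hydrolysis was followed at 480 nm.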
AmpC inh detg = qHTS Inhibitors of AmpC Beta-Lactamase (assay with detergent) | Potency, µM (titrated, usually from 114 µM), for inactives: top-dose activity change, negative = inhibition, usual class: inhibitors | AID 485294, 2010 | hit rate 0.041% among 370,000 | AmpC hydrolysis of nitrocefin, absorbance 480 nm, 0.01% Triton;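 note: potency is the fitted concentration of half-maximal effect; 0% = no-compound wells and -100% = no-enzyme wells; nearly all actives have a fitted effect of over 25% in size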
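AmpC (5.3 nM in the dispensed reagent) in 20 mM phosphate pH 7.0 with 0.01% (detergent screen) or 0.0001% Triton X-100 was preincubated with compounds for 15 min at room temperature. Nitrocefin was then added from an 800 uM solution, and hydrolysis was followed at 480 nm.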
NS1 function inh = qHTS Assay for Inhibitors of Influenza NS1 Protein Function; Potency, µM (top dose mostly 46.1 µM), for inactives: at the top dose activity, positive = more growth; hit rate 0.4% among 270,000; AID 2326, 2010; calls by dose curve; note: potency is the fitted concentration of half-maximal effect; actives are rising curves; nearly all actives have a fitted effect of over 50% in size
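A cell-based growth assay was used: compounds that relieve NS1-induced slow growth of budding yeast raise OD600. Assay medium was yeast nitrogen base with ammonium sulphate and -URA supplement, pH 6.0, with 2% galactose.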
FBPA Giardia inh = qHTS Assay for Inhibitors of Fructose-1,6-bisphosphate Aldolase from Giardia Lamblia; A8B2U2; purified Giardia FBPA; Potency, µM (titrated, usually from 59.6 µM), without a hit: top-dose activity, negative = inhibition, actives largely listed as inhibitors; hit rate 0.71% among 290,000; note: potency is the fitted concentration of half-maximal effect; % is set by controls: 0 for no effect and ±100 for the full control effect; nearly all actives have a fitted effect of over 55% in size
Target sequence (A8B2U2 whole entry, looked up): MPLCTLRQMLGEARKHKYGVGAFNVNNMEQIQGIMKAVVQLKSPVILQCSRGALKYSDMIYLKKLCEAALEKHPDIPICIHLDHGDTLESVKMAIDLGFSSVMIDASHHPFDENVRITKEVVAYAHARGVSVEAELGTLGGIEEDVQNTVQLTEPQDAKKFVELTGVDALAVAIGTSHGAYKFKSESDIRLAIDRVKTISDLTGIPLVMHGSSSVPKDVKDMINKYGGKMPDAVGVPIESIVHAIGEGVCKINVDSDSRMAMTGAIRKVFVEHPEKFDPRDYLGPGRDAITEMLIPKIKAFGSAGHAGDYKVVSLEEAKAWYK
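Giardia FBPA (40 nM reagent) was preincubated 10 min at RT with compound (up to 57.5 uM final), then substrate plus GAPDH/TPI/NAD/arsenate coupling system with diaphorase/resazurin was added; resorufin fluorescence (525/598 nm) was read after 20 min.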
NS1 inh valid = Assay for Inhibitors of Influenza NS1 Protein Function: Hit Validation; shares compounds with NS1 function inh; influenza NS1 function cell assay, 15-point titration; activity change, negative = inhibition, % at 32.9 µM; 1,400 tested, under 10 active; AID 492980, 2010; calls by dose curve; note: 0% is about no effect
PR8 titer = Assay for Inhibitors of Influenza NS1 Protein Function: Influenza virus replication assay in MDCK cells infected with virus A/PR/8/34. AID 504647, 2011. shares compounds with NS1 function inh. MDCK infected influenza A/PR/8/34, virus titer TCID50; hits give low values. virus titer (log TCID50), log10 TCID50 at 5 µM. hit rate 30% among 95; call rule not given here
The depositor's hits bear a star. Rows were chosen to be rich in hits. Some 1.4% of all compounds tested hit in one or more screens of this group. Unless noted, calls come from the whole dose curve; as a rule, active = well fitted curve in the direction sought with a large enough effect; inconclusive = small, poorly fitted or top-dose-only effect, or another doubt; inactive = no such curve, though single readings can be large; an effect the other way counts as inactive or inconclusive.

COc1ccc(NC(=O)Nc2nnc(N3CCCCCC3)s2)c(OC)c1 was read as AmpC inh detg 18%.
`CN1CCC(OC(=O)C23CCC(C)(C(=O)O2)C3(C)C)CC1` (stereo not given) gave SARS PLpro yeast 1%, AmpC inh no detg -15%, AmpC inh detg inconclusive, NS1 function inh -2% and FBPA Giardia inh 4%.
CC(=O)c1c(NCCc2ccccc2)nc(=S)n(-c2ccccc2)c1C was read as SARS PLpro yeast 1%, AmpC inh no detg 14%, AmpC inh detg 2% and FBPA Giardia inh -1%.
For O=C(NCCOC(=O)c1ccccc1C(=O)OCCNC(=O)c1cccnc1)c1cccnc1 the results were SARS PLpro yeast -6%, AmpC inh no detg -11%, AmpC inh detg -1%, NS1 function inh -1% and FBPA Giardia inh 0%.
Cc1cccc(NC(=O)CSc2nc(-c3ccccc3)c(C#N)c(=O)[nH]2)c1C was read as SARS PLpro yeast 5%, AmpC inh no detg -31%, AmpC inh detg -3%, NS1 function inh -8% and FBPA Giardia inh 25%.
Screening Cc1c(C(=O)N2CCN(Cc3ccc4c(c3)OCO4)CC2)sc2ncnc(N3CCN(c4ccccc4)CC3)c12 returned SARS PLpro yeast -11%, AmpC inh no detg 106%, AmpC inh detg -7%, NS1 function inh 2.5µM*, FBPA Giardia inh 16% and NS1 inh valid inconclusive.
Cc1ccc(CN(CC2CCCO2)C(=O)CN2C(=O)C(C(C)C)Oc3ccccc32)o1 (stereo not given) was read as SARS PLpro yeast 1%, AmpC inh no detg 98%, AmpC inh detg -6%, NS1 function inh -11% and FBPA Giardia inh 1%.
Screening Cc1cc(C(=O)O)c2c(=O)n(C)c(=O)n(C)c2n1 returned AmpC inh detg 3%.
Cc1c(Cl)cnc(NC(=O)COC(=O)c2cccc(S(=O)(=O)N3c4ccccc4CC3C)c2)c1Cl (stereo not given) was read as SARS PLpro yeast 9%, AmpC inh no detg 0%, AmpC inh detg 12%, NS1 function inh 11µM*, FBPA Giardia inh -5% and NS1 inh valid -13.
For Cc1c(Nc2nc3ccccc3nc2NS(=O)(=O)c2cccc(Cl)c2)c(=O)n(-c2ccccc2)n1C the results were SARS PLpro yeast 18%, AmpC inh no detg -10%, AmpC inh detg -1%, NS1 function inh 8.9µM*, FBPA Giardia inh 8% and NS1 inh valid 13.
COC(=O)[C@@]1(Cc2ccc(F)cc2)[C@H]2c3cc(C(=O)N4CCCC4)n(CCc4ccc(O)c(O)c4)c3C[C@H]2CN1C(=O)c1ccccc1 was read as SARS PLpro yeast 7%, AmpC inh no detg 273%, AmpC inh detg inconclusive, NS1 function inh 8.9µM*, FBPA Giardia inh -30% and NS1 inh valid 4.
Screening CCn1c2ccccc2c2n[nH]c(=S)nc21 returned SARS PLpro yeast -4%, AmpC inh no detg -13%, AmpC inh detg -1%, NS1 function inh 4% and FBPA Giardia inh 7%.
For COc1cc(C2C(C#N)=C(N)Oc3c2ccc2ccccc32)ccc1OCC(=O)Nc1cccc(C)c1 (stereo not given) the results were SARS PLpro yeast 12%, AmpC inh no detg inconclusive, AmpC inh detg -9%, NS1 function inh 11µM*, FBPA Giardia inh inconclusive, NS1 inh valid 5 and PR8 titer 8.3.
Screening COc1ccc(C2CC(c3ccccc3)=NN2C(=O)COC(=O)c2cc(S(=O)(=O)N3CCOCC3)ccc2Cl)cc1 (stereo not given) returned SARS PLpro yeast -13%, AmpC inh no detg 33%, AmpC inh detg inconclusive, NS1 function inh 10µM*, FBPA Giardia inh 2% and NS1 inh valid 2.
C/C(=N\NC(=O)C1CCCC1)c1ccc(Cl)cc1 was read as SARS PLpro yeast 8%, AmpC inh no detg -15%, AmpC inh detg 0%, NS1 function inh inconclusive and NS1 inh valid 2.
Screening Oc1ccc2c(ccc3[nH]cnc32)c1 returned SARS PLpro yeast 1%, AmpC inh no detg -2%, AmpC inh detg 1%, NS1 function inh 8% and FBPA Giardia inh -13%.
O=C(COc1cccnc1[N+](=O)[O-])N1CCN(S(=O)(=O)c2ccc3ccccc3c2)CC1 was read as SARS PLpro yeast 12%, AmpC inh no detg 114%, AmpC inh detg -12%, NS1 function inh 15% and FBPA Giardia inh 1%.
`Cc1ccc(-c2cc(C(=O)Nc3ccc(S(=O)(=O)Nc4nc(C)cc(C)n4)cc3)c3ccccc3n2)cc1` gave SARS PLpro yeast -2%, AmpC inh no detg 71%, AmpC inh detg -8%, NS1 function inh 14µM*, FBPA Giardia inh 3% and NS1 inh valid 13.
`CCOc1cc(/C=N/NC(=O)COc2ccc(Cl)cc2)ccc1OS(=O)(=O)c1ccccc1` gave SARS PLpro yeast 22%, AmpC inh no detg -28%, AmpC inh detg -1%, NS1 function inh 2µM*, FBPA Giardia inh 34%, NS1 inh valid inconclusive and PR8 titer 7.7.
Screening CC1(c2cc(F)ccc2F)NC(=O)N(CC(=O)Nc2cccc(S(=O)(=O)N3CCCC3)c2)C1=O (stereo not given) returned SARS PLpro yeast 0%, AmpC inh no detg -45% and AmpC inh detg 2%.
For O=C(NCC(c1cccs1)N1CCOCC1)c1cnc(Cl)c(Cl)c1 (stereo not given) the results were SARS PLpro yeast -1% and AmpC inh no detg 3%.
CCOC(=O)N1CCN(S(=O)(=O)N2CCCC(C(=O)NCCCN3CC(C)CC(C)C3)C2)CC1 (stereo not given) was read as SARS PLpro yeast 8%, AmpC inh no detg 2%, AmpC inh detg inconclusive, NS1 function inh inconclusive, FBPA Giardia inh 2%, NS1 inh valid -4 and PR8 titer 6*.
For CC(C)(CN1CCCC1)NS(=O)(=O)c1ccc(Cl)cc1 the results were SARS PLpro yeast -1%, AmpC inh no detg -6%, AmpC inh detg -2%, NS1 function inh inconclusive, FBPA Giardia inh -7% and NS1 inh valid -1.
`N#Cc1c(NC(=O)C(=O)NCCCN2CCOCC2)sc2c1CCC2` gave SARS PLpro yeast 0%, AmpC inh no detg -4%, AmpC inh detg 1% and NS1 function inh 7%.
